Assay outcomes deposited in PubChem by National Center for Advancing Translational Sciences (NCATS).
Hits are enriched below; roughly 17% of the tested compounds scored in any of these assays.
HT1080NT lethal: kills 2HG-producing HT-1080-NT fibrosarcoma cells; HT-1080-NT fibrosarcoma viability, CellTiter-Glo ATP luminescence, 48 h; 360,000 compounds, 1.6% hits; Potency, µM (series often up to 46.1 µM), hits mostly cytotoxic;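 also: NT is the 2HG producing partner of a matched IDH1 knockdown line; nearly all actives have a fitted effect of over 55% in size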
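Fibrosarcoma NT cells, 750 per well in 5% FBS RPMI, were exposed to compound for 48 hours. Viability: CellTiter-Glo luminescence.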
HT1080 IDH1KD tx: toxicity to HT-1080 IDH1 knockdown cells (counter line) | HT-1080 IDH1 knockdown viability, ATP luminescence, 48 h | Potency, µM (highest dose often 46.1 µM), actives largely listed as cytotoxic | 360,000 compounds, 2% hits
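IDH1KD HT-1080 cells, 750/well, RPMI + 5% FBS; compound pinned after 2 h settling; 48 h, 37 °C; CellTiter-Glo luminescence; % activity normalised to DMSO and no-cell wells; curves fitted, classed by r2 and efficacy.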
TDP1 cell CPT: growth inhibition of DT40 Tdp1-/-;hTDP1 cells with camptothecin (screen for TDP1 inhibitors); chicken DT40 Tdp1-/-;hTDP1 cells + 20 nM CPT, ATP luminescence, 48 h; Potency, µM (series often up to 46.2 µM), most hits filed as inhibitors; 420,000 compounds, 12% hits; AID 686979; also: nearly all actives have a fitted effect of over 55% in size
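Chicken DT40 Tdp1-/- cells complemented with human TDP1, 400 cells/well, exposed to compounds plus 20 nM camptothecin for at least 48 h at 37 C; viability read as ATP content by CellTiter-Glo luminescence.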
HepG2 viability: counter-screen for TGF-b inhibitors: cytotoxicity in HepG2 cells; HepG2 CAGA-GFP viability, ATP luminescence, 18 h; Potency, µM (doses to about 46.1 µM), usual class: cytotoxic; 410,000 compounds, 0.76% hits; AID 588856
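CellTiter-Glo luminescence gave cytotoxicity after 18 hours at 37 degrees C. The cells were HepG2 CAGA-GFP in 1% FBS DMEM, stimulated with 500 pg/mL TGF-beta after compound addition. %Activity was normalised to no-cell wells (complete cell-killing) and DMSO (no toxicity), and curves were fitted and classified.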
DT40 TDP1 no CPT: qHTS for Inhibitors of human tyrosyl-DNA phosphodiesterase 1 (TDP1): qHTS in cells in absence of CPT; DT40 Tdp1-/- hTDP1 cells, no CPT, ATP luminescence, 48 h; Potency, µM (top dose mostly 46.2 µM), most hits filed as inhibitors; 420,000 compounds, 15% hits; also: nearly all actives have a fitted effect of over 55% in size
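Readout: luminescence from CellTiter-Glo after 30 min in the dark at RT. Cells: DT40 Tdp1-/- with stable hTDP1, 400/well. Exposure: compounds alone, ≥48 hr, 37 °C.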
TGFb SMAD3 inh: TGF-b pathway inhibition; Potency, µM (highest dose often 46.1 µM), actives largely listed as inhibitors; HepG2 CAGA-GFP TGF-b/SMAD3 reporter, GFP fluorescence, 18 h; TGF-beta stimulated, 500 pg/mL final; 410,000 compounds, 1.2% hits; also: nearly all actives have a fitted effect of over 65% in size
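Inhibition was scored as loss of TGF-beta-induced (500 pg/mL final, 18 hours, 37 degrees C) GFP in HEPG2 cells carrying a CAGA-GFP reporter, in DMEM with 1% FBS. Well GFP was summed per cell; Activity was normalised to unstimulated and stimulated DMSO wells, then concentration-response fitting.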
Of the large screens only hits and unclear results are named; the others gave an inactive call. Calls follow the shape of the dose curve; as a rule, active = well fitted curve in the direction sought with a large enough effect; inconclusive = small, poorly fitted or top-dose-only effect, or another doubt; inactive = no such curve, though single readings can be large; an effect the other way counts as inactive or inconclusive.

COc1ccccc1CNC(=O)c1ccc(N2Cc3cccc(OC)c3Oc3ncccc32)s1	TDP1 cell CPT 15µM, DT40 TDP1 no CPT 12µM (no result: HT1080NT lethal, HT1080 IDH1KD tx)
CCC(C)NC(=O)c1ccc(NC(=O)C2=C(C)OCCS2)cc1 (configuration not stated)	none
CC(C)Nc1ncnc2c1ncn2[C@H]1CN(Cc2ccco2)C[C@@H](CO)O1	none
CCN(CC)CCNC(=O)C(=O)NCC(c1cccnc1)N1CCN(c2ccc(F)cc2)CC1 (configuration not stated)	DT40 TDP1 no CPT inconclusive (no result: HT1080NT lethal, HT1080 IDH1KD tx)
CN(C(=O)CSc1nc2ccc(NC(=O)c3ccc(F)cc3)cc2s1)c1ccccc1	TDP1 cell CPT 16µM, DT40 TDP1 no CPT 15µM, TGFb SMAD3 inh inconclusive (no result: HT1080NT lethal, HT1080 IDH1KD tx)
Cc1ccccc1C(=O)Nc1cc2c(cc1N1CCCCC1)n(C)c(=O)n2C	DT40 TDP1 no CPT 12µM, TGFb SMAD3 inh inconclusive (no result: HT1080NT lethal, HT1080 IDH1KD tx)
O[C@H]1C[C@H](c2ccc(Cl)cc2)N(Cc2cccs2)C[C@@H]1n1cc(-c2ccc(F)cc2)nn1	HT1080NT lethal inconclusive, HT1080 IDH1KD tx inconclusive, TDP1 cell CPT inconclusive, DT40 TDP1 no CPT inconclusive, TGFb SMAD3 inh inconclusive
COCC(=O)Nc1cc(C(=O)N2CCN(c3ccc(Cl)cn3)CC2)c2c(c1)nc(C1CCC1)n2C	none (no result: HT1080NT lethal, HT1080 IDH1KD tx, HepG2 viability, TGFb SMAD3 inh)
O=C(Nc1nccs1)c1sc2ccccc2c1Cl	HT1080 IDH1KD tx inconclusive, TDP1 cell CPT inconclusive, DT40 TDP1 no CPT 21µM, TGFb SMAD3 inh inconclusive
O=C(COC(=O)c1ccc(Br)cc1)Nc1ccccc1Br	none
CC(C)(C)c1ccc(C(=O)O/N=C(\N)c2ccccn2)cc1	HT1080NT lethal inconclusive, HT1080 IDH1KD tx inconclusive, TDP1 cell CPT 23.1µM
Cc1noc(C)c1-c1ccc(C(=O)NCc2cccc(Cl)c2)c2occc12	HT1080NT lethal inconclusive, TDP1 cell CPT inconclusive, DT40 TDP1 no CPT inconclusive
CCOc1ccc2nc(N/C(N)=N/C(=S)Nc3cccc(C)c3)nc(C)c2c1	TDP1 cell CPT 18.4µM, DT40 TDP1 no CPT 20.6µM
CCc1nn(CC(=O)N(CC)Cc2ccccc2)c(=O)c2cc3occc3n12	TDP1 cell CPT 23µM, DT40 TDP1 no CPT 16µM, TGFb SMAD3 inh inconclusive (no result: HT1080NT lethal, HT1080 IDH1KD tx)
COc1ccc2nc(Nc3nc(C)c(CCC(C)C)c(=O)[nH]3)nc(C)c2c1	TDP1 cell CPT inconclusive, DT40 TDP1 no CPT 18µM
Cc1cc(N2CCN(C(=O)c3ccco3)CC2)nc(-c2ccccc2)n1	TDP1 cell CPT inconclusive, DT40 TDP1 no CPT 18.4µM
COc1ccccc1N=c1oc2cc(O)ccc2cc1C(=O)NCC1CCCO1 (configuration not stated)	TDP1 cell CPT inconclusive, DT40 TDP1 no CPT inconclusive
COc1ccc(C#Cc2cnc3c(c2)C(=O)N([C@H](C)CO)C[C@@H](C)[C@H](CN(C)C(=O)CN(C)C)O3)cc1	none
CN1/C(=C/C=C(C#N)C#N)C(C)(C)c2ccccc21	none
C/C(=N\NC(=O)CSCc1ccc([N+](=O)[O-])cc1)c1ccccc1O	TDP1 cell CPT 5.2µM, DT40 TDP1 no CPT 3.7µM, TGFb SMAD3 inh inconclusive
Cc1cc(C)c(Cn2cnc3nc4c(cc3c2=O)CCCC4)c(C)c1	DT40 TDP1 no CPT inconclusive (no result: HT1080NT lethal, HT1080 IDH1KD tx)
C[C@H](CO)N1C[C@H](C)[C@@H](CN(C)Cc2ccc(Cl)c(Cl)c2)Oc2c(NC(=O)CCC(F)(F)F)cccc2C1=O	TDP1 cell CPT 18µM, DT40 TDP1 no CPT 12µM, TGFb SMAD3 inh 13µM
CCOc1ccc(CCNC(=O)CCn2c(=O)c3cccn3c3ccc(F)cc32)cc1OCC	TDP1 cell CPT inconclusive, DT40 TDP1 no CPT 13µM (no result: HT1080NT lethal, HT1080 IDH1KD tx)
CCCCC1=CC2=CC(=O)C(C)(OC(=O)CC)C(=O)C2=CN1CCc1ccc(Br)cc1 (configuration not stated)	TDP1 cell CPT inconclusive, DT40 TDP1 no CPT inconclusive
COc1ccc(C#Cc2cnc3c(c2)C(=O)N([C@@H](C)CO)C[C@@H](C)[C@@H](CN(C)CC2CCOCC2)O3)cc1	TDP1 cell CPT 18µM, DT40 TDP1 no CPT 21µM
Cc1cc(Cl)c(S(=O)(=O)N2CCCC2)cc1OCC(=O)NC1CCCCC1	TDP1 cell CPT 15µM, DT40 TDP1 no CPT 18µM, TGFb SMAD3 inh inconclusive
CCOc1cc(NC(=S)Nc2ccccc2)c(OCC)cc1NC(=O)c1ccccc1	TDP1 cell CPT 18µM, DT40 TDP1 no CPT 26µM
OCC#Cc1ncc(C(F)(F)F)cc1Cl	HT1080NT lethal 20.6µM, HT1080 IDH1KD tx inconclusive, TDP1 cell CPT 5.17µM, DT40 TDP1 no CPT 7.31µM
Cc1ccc(Cn2c(C(=O)O)c(CNCc3ccccc3Cl)c3ccc(C)cc32)cc1	TDP1 cell CPT 23µM, DT40 TDP1 no CPT inconclusive, TGFb SMAD3 inh inconclusive (no result: HT1080NT lethal, HT1080 IDH1KD tx)
CC1(c2ccccc2)NC(=O)N(CC(=O)Nc2ccc(S(=O)(=O)NC3=NCCCCC3)cc2)C1=O (configuration not stated)	none
CC(=O)NC(C)(c1ccccc1)c1nc(-c2cccc(C#N)c2)cs1 (configuration not stated)	TDP1 cell CPT inconclusive, DT40 TDP1 no CPT inconclusive
CN1CCN(C(=O)c2ccc(CSc3ccc(Cl)cc3)cc2)CC1	TDP1 cell CPT 21µM, DT40 TDP1 no CPT 23µM
CN(C(=O)COC(=O)c1nc(Cl)ccc1Cl)c1ccccc1	none
OC(COCC1CC=CCC1)Cn1cnc2ccccc21 (configuration not stated)	none
O=C(c1c2c(nc3ccccc13)C(=O)N(C1CCCCC1)C2)N1CCN(c2ccc(F)cc2)CC1	TDP1 cell CPT 21µM, DT40 TDP1 no CPT 26µM (no result: HT1080NT lethal, HT1080 IDH1KD tx)
COC(=O)c1ccsc1NC(=O)CSc1nnnn1-c1ccccc1SC	TDP1 cell CPT 11µM, DT40 TDP1 no CPT inconclusive
CO[C@H]1[C@H](NC(=O)c2ccco2)c2ccccc2C12CCN(Cc1cc(Cl)ccc1O)CC2	DT40 TDP1 no CPT 23µM (no result: HT1080NT lethal, HT1080 IDH1KD tx, HepG2 viability, TGFb SMAD3 inh)
CC(C)n1c(CN(C)Cc2ccccc2)nc2c1c(=O)n(C)c(=O)n2C	HT1080 IDH1KD tx inconclusive, TDP1 cell CPT 0.731µM, DT40 TDP1 no CPT 0.411µM
CCOC(=O)c1ccc(N2C(=O)c3n[nH]c(C)c3C2c2ccc(OC)cc2)cc1 (configuration not stated)	HT1080NT lethal inconclusive, HT1080 IDH1KD tx inconclusive, DT40 TDP1 no CPT inconclusive
CCOC(=O)C1(CCCc2ccccc2)CCN(C(=O)c2cncs2)CC1	TDP1 cell CPT 18µM, DT40 TDP1 no CPT 23µM
COc1ccccc1C(=O)N[C@@H]1c2ccccc2C2(CCN(Cc3nccs3)CC2)[C@H]1OC	none (no result: HT1080NT lethal, HT1080 IDH1KD tx, HepG2 viability, TGFb SMAD3 inh)
